In PubChem BioAssay AID651997 (Sanford-Burnham Center for Chemical Genomics, 2013):
Hit rate of the full screen: of about 2,400 compounds, about 700 (29%) were called active. The list is a sample of the results. Values without a mark were called inactive.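 How the source made its calls: active means inhibition of at least 50%; inactive means the rest.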

Each compound was assayed against G-protein coupled receptor 183 (Homo sapiens) (UniProt P32249) (assay: EBI2 antagonist hit retest, beta-arrestin, confirmation, cell-based, single concentration, luminescence, 7a,25-OHC stimulation (AID 651997)). Conditions: 7a,25-OHC antagonism, at 5 µM, hits give high values.
Chain of G-protein coupled receptor 183 (Homo sapiens) (P32249 whole entry, looked up): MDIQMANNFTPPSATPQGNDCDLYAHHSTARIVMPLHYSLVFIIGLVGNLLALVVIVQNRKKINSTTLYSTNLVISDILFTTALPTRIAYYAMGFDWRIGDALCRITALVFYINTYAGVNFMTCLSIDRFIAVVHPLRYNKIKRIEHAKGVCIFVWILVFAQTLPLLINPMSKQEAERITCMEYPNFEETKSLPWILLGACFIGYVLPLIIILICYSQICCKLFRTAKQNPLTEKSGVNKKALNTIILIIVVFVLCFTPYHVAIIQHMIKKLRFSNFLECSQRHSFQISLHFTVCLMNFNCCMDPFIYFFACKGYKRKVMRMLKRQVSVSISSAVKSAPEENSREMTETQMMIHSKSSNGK
In the case of COc1ccc(C(C(=O)NC2CCCCC2)N(C(=O)c2snc(C(N)=O)c2N)c2ccccc2OC)cc1 (centres undefined), the inhibition is reported as 57% (active).
O=C(c1cc2ccccc2o1)N1CCN(S(=O)(=O)c2ccc(Cl)s2)CC1 was tested, and the inhibition was 70.7% (active).
CN1CCc2ccccc2C1Cc1ccccc1NC(=O)c1sc2ccccc2c1Cl (centres undefined) showed an inhibition of 14%.
Cc1ccc(OCCNC(=O)CCNS(=O)(=O)c2ccc(Br)cc2)cc1 gave an inhibition of 17.6%.
For CCC(C)(C)NC(=O)c1cc([N+](=O)[O-])ccc1N1CCCCC1, the inhibition was 42.4%.
Cc1cc(OCC(=O)N2CCN(c3ncccn3)CC2)ccc1Cl was tested, and the inhibition was 50.9% (active).
With O=C(COc1ccc2ccccc2c1)N1CCN(C(=O)c2cccs2)CC1 the inhibition was 61% (active).
With c1ccc(C(c2ccccc2)N2CCN(Cc3nnnn3C3CCCCC3)CC2)cc1 the inhibition was 34%.
Work on COc1cccc(NC(=O)Cn2c3ccc(F)cc3c3nc4n(c(=O)c32)CCS4)c1 yielded an inhibition of 41.9%.
In the case of CC(C)N(Cc1ccccc1)C(=S)Nc1ccc(OC(F)F)cc1, the inhibition is reported as 24.2%.
Work on Cc1cccc(N=C2NC(=O)/C(=C/c3cn(C)c4ccccc34)S2)c1 yielded an inhibition of 33.9%.
For Cc1ccc(S(=O)(=O)NCCNC(C)c2ccc(Br)cc2)cc1 (centres undefined), the inhibition was 9.45%.
Work on O=C(c1cc(=O)c2ccccc2o1)N1CCN(c2ccccc2)CC1 yielded an inhibition of 20.1%.
Work on O=C(CCc1ccccc1)NNC(=O)COc1ccc(Cl)cc1 yielded an inhibition of 17.4%.
In the case of O=C(c1cc2ccccc2s1)N1CCN(c2ccccn2)CC1, the inhibition is reported as 55.7% (active).
Cc1ccc(CSCCNC(=O)CN(c2ccc(F)cc2)S(C)(=O)=O)cc1 showed an inhibition of 23.3%.
In the case of CCOC(=O)N1CCN(C(=O)CSc2ccc(Cl)cc2)CC1, the inhibition is reported as 80.2% (active).
COc1ccc(OC)c(C(=O)c2coc3ccc(O)c(CN4CCOCC4)c23)c1 gave an inhibition of 22.3%.
COc1ccccc1CCNC(=O)C1CCN(C(=O)/C=C/c2ccccc2)CC1 was tested, and the inhibition was 64.2% (active).
N#Cc1ccc(C(c2nnnn2CCc2ccccc2)N2CCCCCC2)cc1 (centres undefined) showed an inhibition of 34.1%.
CCOC(=O)C1CCN(C(=O)COc2cc(C)c(Br)c(C)c2)CC1 was tested, and the inhibition was 59% (active).
In the case of COc1ccc(/C=C/C(=O)c2ccc(OC)cc2O)cc1, the inhibition is reported as 41.6%.
CCCC1CCC(=NNC(=S)NCCc2ccccc2)CC1 (centres undefined) was tested, and the inhibition was 23.4%.
Work on Cc1cc(Cl)c2oc(C(=O)N3CCC(O)(c4ccccc4)CC3)c(C)c2c1 yielded an inhibition of 43.3%.
For CCOc1ccc(C(C)=O)cc1COC(=O)c1cnc(Cl)c(Cl)c1, the inhibition was 14.3%.
COc1ccc([C@H]2CC(=O)C=C(/C=C/c3ccc(Cl)cc3)C2)cc1 was tested, and the inhibition was 20.8%.
In the case of Cc1cccc(-n2c(O)c(C=Nc3ccccc3N)c(=O)[nH]c2=O)c1, the inhibition is reported as 13.2%.
O=C(CC(c1ccccc1)c1ccccc1)NCC(O)c1ccc([N+](=O)[O-])cc1 (centres undefined) was tested, and the inhibition was 32.1%.
Cc1ccc(O/C=C2\OC(=O)c3ccccc32)cc1 gave an inhibition of 16%.
For Cc1ccc(SCC(=O)N2CCN(c3ccc(F)cc3)CC2)cc1, the inhibition was 33.8%.
With Cc1ccc(-n2ncc3c(=O)n(-c4ccc(C)c(C)c4)c(-c4ccco4)nc32)cc1 the inhibition was 16.7%.
In the case of O=C(COc1ccc(Cl)cc1)N1CCN(S(=O)(=O)c2ccc(Cl)cc2)CC1, the inhibition is reported as 72.8% (active).
Cc1cc(C)cc(Oc2nc3c(C)cccn3c(=O)c2/C=C(\C#N)C(=O)NC2CCS(=O)(=O)C2)c1 (centres undefined) showed an inhibition of 44.9%.
For COc1ccc2cc(C3=CC(=O)C[C@H](c4ccc5c(c4)OCO5)C3)ccc2c1, the inhibition was 51.4% (active).
In the case of Cc1nc(-c2ccccc2)sc1C(=O)/C=C/c1ccccc1, the inhibition is reported as 52.2% (active).
Work on Cc1cc(OCCOc2cccc3cccnc23)c(C)cc1Cl yielded an inhibition of 38.3%.
In the case of Cc1cccc(C)c1-n1nnnc1C(CCc1ccccc1)N1CCN(C/C=C/c2ccccc2)CC1 (centres undefined), the inhibition is reported as 8.65%.
Cc1ccc(OCC(=O)N2CCN(S(=O)(=O)c3ccc(Cl)s3)CC2)cc1C was tested, and the inhibition was 79% (active).
O=C(COc1ccc2c(c1)CCC2)N1CCN(c2ccc(F)cc2)CC1 showed an inhibition of 25%.
Work on O=C(/C=C/c1cccc([N+](=O)[O-])c1)N1CCN(Cc2ccccc2)CC1 yielded an inhibition of 29.4%.
Work on O=C(Nc1ccc(S(=O)(=O)N2CCCCC2)cc1)C1CC(=O)N(c2ccc(F)cc2)C1 (centres undefined) yielded an inhibition of 17.5%.
With Cc1cccc(NC(=O)CN2CCN(C(=O)C3CCN(C(=O)/C=C/c4ccccc4)CC3)CC2)c1C the inhibition was 45%.
In the case of O=C(NCc1ccc(Cl)cc1)C1CCN(S(=O)(=O)c2cccs2)CC1, the inhibition is reported as 23%.
Cc1ccc(S(=O)(=O)N2CCN(CC(=O)N/N=C/c3ccc(Br)s3)CC2)cc1 was tested, and the inhibition was 41.9%.
For COc1ccc(NC(=O)N2CCC(Cc3ccccc3)CC2)cc1, the inhibition was 55% (active).
For COc1ccc(OCC(=O)N2CCN(C(=O)c3cccs3)CC2)cc1, the inhibition was 30.8%.
CC1CCc2sc3nc(N4CCN(CCO)CC4)n4ncnc4c3c2C1 (centres undefined) was tested, and the inhibition was 67.9% (active).
In the case of O=C(c1ccc(-n2cnnn2)cc1)N1CCN(C(c2ccccc2)c2ccccc2)CC1, the inhibition is reported as 55.9% (active).
COc1cccc(NC(=O)Cn2c3ccccc3c3nc4n(c(=O)c32)CCS4)c1 was tested, and the inhibition was 30.1%.
In the case of CC1(Cc2ccccc2C#N)C(=O)Nc2ccc(-c3ccc4[nH]ccc4c3)cc21 (centres undefined), the inhibition is reported as 31.6%.
O=C(CCNS(=O)(=O)c1ccccc1)NCCSc1ccc(Br)cc1 was tested, and the inhibition was 12.7%.
Compound CC(C)Cn1c(N2CCN(C(=O)/C=C/c3ccccc3)CC2)nc2ccccc21 has an inhibition of 41.6%.
Compound Cc1cccc(OCC(O)CN2CCN(S(=O)(=O)c3ccc(C)cc3C)CC2)c1 (centres undefined) has an inhibition of 35.6%.
Work on O=C(NCCCc1ccccc1)C1CCC(=O)N(CCc2ccc(Cl)cc2)C1 (centres undefined) yielded an inhibition of 41.6%.
